A selection: hits, their analogues and other compounds. The true share with any hit is near 11%.
USP17 inh: human USP17-like deubiquitinase inhibition; purified USP17, Ub-rhodamine cleavage fluorescence, 3 h; 47,000 tested, 6.5% active; inhibition, % at 50 µM
USP28 block: inhibitors of human USP28 deubiquitinase | Q96RU2 | purified USP28, Ub-rhodamine cleavage fluorescence, 30 min | inhibition, % at 25 µM | 47,000 tested, 3% active | AID 1645857
USP30 inh: blocks human USP30 ubiquitin-rhodamine cleavage | inhibition, % at 25 µM | 47,000 tested, 5.3% active | Q70CQ3 | purified USP30, Ub-rhodamine cleavage fluorescence
Hits are given with their value. No stated cut-off is given here; in the data, active means inhibition above about 30%; inactive means the rest.

What do the screens show for `Cc1cccc(-c2nn(-c3ccccc3)c3c2c(C)cc(=O)n3CC(=O)N2CCOCC2)c1`?
USP17 inh: inactive; USP28 block: inactive; USP30 inh: inactive

How did CSc1ncccc1C(=O)Nc1ccnn1Cc1ccccn1 do in these assays?
USP17 inh: inactive; USP28 block: inactive; USP30 inh: inactive

Results for CNc1cc(C2CN(C(=O)c3cscn3)CCO2)nc(C)n1 (stereo unspecified) ?
USP17 inh: inactive; USP28 block: inactive; USP30 inh: inactive

Results for CCOC(=O)Cc1cc(=O)n2[nH]c(C)c(-c3ccc(Cl)cc3)c2n1 ?
USP17 inh: inactive; USP28 block: inactive; USP30 inh: inactive

What do the screens show for `O=C(Cc1nnc(NC(=O)Nc2cccc(F)c2)s1)NCc1ccccc1`?
USP17 inh: inactive; USP28 block: inactive; USP30 inh: inactive

How did Cc1nc2c(c(=O)[nH]1)CC[C@@H]1CN(C(=O)c3sc(C)nc3C)C[C@H]21 do in these assays?
USP17 inh: inactive; USP28 block: inactive; USP30 inh: inactive

Results for CC(C)Cc1nc2ccc(NC(=O)c3ccncc3)cc2[nH]1 ?
USP17 inh: inactive; USP28 block: inactive; USP30 inh: inactive

Results for CC(C)C(=O)N1CCc2nc(C(=O)Nc3cccnc3)sc2CC1 ?
USP17 inh: inactive; USP28 block: inactive; USP30 inh: inactive

How did Cc1ccc(OCC(=O)Nc2ccc(NC(=O)c3cccc(Cl)c3)cc2)cc1C do in these assays?
USP17 inh: inactive; USP28 block: inactive; USP30 inh: inactive

How did Cc1nn(-c2ccccc2)c2c1N=C1C(Cl)=CC(Cl)=CN1C21C(=O)Nc2ccccc21 (stereo unspecified) do in these assays?
USP17 inh: 82; USP28 block: 50; USP30 inh: inactive

Results for O=C1COC2(CCN(C(=O)C3(c4ccc(F)cc4)CCCC3)C2)CN1c1ccccc1 (stereo unspecified) ?
USP17 inh: inactive; USP28 block: inactive; USP30 inh: inactive

What do the screens show for `Cc1cccc(NC(=O)Cn2c(-c3cnccn3)nc(C)c(C)c2=O)c1C`?
USP17 inh: 38; USP28 block: inactive; USP30 inh: 76

What do the screens show for `CC(=O)N1CCc2cc(S(=O)(=O)NC(CC(C)C)C(=O)N3CCC(Cc4ccccc4)CC3)ccc21` (stereo unspecified)?
USP17 inh: inactive; USP28 block: inactive; USP30 inh: inactive

How did COc1cccc(CC(NC(C)=O)C(=O)NC2CCN(C(=O)c3cnccn3)CC2)c1 (stereo unspecified) do in these assays?
USP17 inh: inactive; USP28 block: inactive; USP30 inh: inactive

What do the screens show for `COc1cccc(-c2cc(C(=O)N3CC(c4nc5ccccc5[nH]4)C3)[nH]n2)c1`?
USP17 inh: inactive; USP28 block: 33; USP30 inh: inactive

Results for COc1cc(C2CCN(C(=O)c3ccccc3)CC2)on1 ?
USP17 inh: inactive; USP28 block: inactive; USP30 inh: inactive

What do the screens show for `CCc1cccc(NC(=O)Cn2cnc(S(=O)(=O)N3CCOCC3)c2)c1`?
USP17 inh: inactive; USP28 block: inactive; USP30 inh: inactive

What do the screens show for `Fc1cccc(-c2nnc3ccc(SCc4ccccn4)nn23)c1`?
USP17 inh: inactive; USP28 block: inactive; USP30 inh: 30

What do the screens show for `O=c1[nH]c(=O)c2c(-c3cccc4ccccc34)ccnc2[nH]1`?
USP17 inh: inactive; USP28 block: inactive; USP30 inh: inactive

How did CC(OC(=O)c1ccccc1Sc1ccccc1C#N)C(=O)Nc1cccc([N+](=O)[O-])c1 (stereo unspecified) do in these assays?
USP17 inh: inactive; USP28 block: inactive; USP30 inh: 36.4

How did COc1cc(NC(=O)Cn2c(=O)n(CC3CCC(C(=O)NC4CCCC4)CC3)c(=O)c3ccccc32)cc(OC)c1 (stereo unspecified) do in these assays?
USP17 inh: 61; USP28 block: inactive; USP30 inh: 44

Results for CCc1nc2c(NC(=O)Nc3cccc(C(=O)OC)c3)cccn2n1 ?
USP17 inh: inactive; USP28 block: 50; USP30 inh: inactive

Results for O=C1NC2(CCN(C(=O)c3cccnc3)CC2)[C@@H]2CN(c3ncccn3)C[C@H]12 ?
USP28 block: inactive; USP30 inh: inactive

Results for Nc1c(-c2nc3ccccc3[nH]2)c2nc3ccccc3nc2n1Cc1ccccc1 ?
USP17 inh: inactive; USP28 block: inactive; USP30 inh: inactive

How did Cc1cc(-c2ccc(S(=O)(=O)NCc3ccc(Cl)cc3)s2)on1 do in these assays?
USP17 inh: 77; USP28 block: 59; USP30 inh: 59
